Only some compounds are listed: those with a hit (about 19% of all), similar ones and a draw of the others.
HT1080NT lethal: qHTS for induction of synthetic lethality in tumor cells producing 2HG: qHTS for the HT-1080-NT fibrosarcoma cell line; Potency, µM (titrated, usually from 46.1 µM), without a hit: at the highest dose activity, negative = less viability, usual class: cytotoxic; hit rate 1.6% among 360,000; HT-1080-NT fibrosarcoma viability, CellTiter-Glo ATP luminescence, 48 h;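 further: NT is the 2HG producing partner of a matched IDH1 knockdown line; 0% = DMSO-treated cells and -100% = media-only wells without cells; nearly all actives have a fitted effect of over 55% in size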
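HT-1080-NT fibrosarcoma cells (2HG-overproducing), 750 cells/well in RPMI with 5% FBS, dosed after 2 h and incubated 48 h at 37C. CellTiter-Glo luminescence normalized to DMSO and no-cell wells; concentration-response curves fitted and classed.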
DT40 TDP1 no CPT: qHTS for Inhibitors of human tyrosyl-DNA phosphodiesterase 1 (TDP1): qHTS in cells in absence of CPT; hit rate 15% among 420,000; DT40 Tdp1-/- hTDP1 cells, no CPT, ATP luminescence, 48 h; Potency, µM (titrated, usually from 46.2 µM), for the others: top-dose activity change, negative = growth inhibition, most hits filed as inhibitors; AID 686978, 2013; further: nearly all actives have a fitted effect of over 55% in size
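A cellular qHTS used chicken DT40 cells lacking endogenous Tdp1 but carrying stably transfected human TDP1. Compounds were applied without camptothecin, and cell growth kinetics were judged by ATP-dependent luminescence after ≥48 hr.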
KB-3-1 cytotox: qHTS assay for MDR1-selective chemotherapeutics: Primary screen using the parental adenocarcinoma cell KB-3-1; KB-3-1 viability, CellTiter-Glo ATP luminescence, 72 h; Potency, µM (titrated, usually from 46.1 µM), actives largely listed as cytotoxic; hit rate 1.4% among 400,000; further: nearly all actives have a fitted effect of over 60% in size
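Screening of KB-3-1 cells (DMEM, 10% FBS, phenol-red free) ran from lowest to highest compound concentration; after 72 h at 37 °C viability was read luminescently and curves fitted.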
HT1080 IDH1KD tx: qHTS for induction of synthetic lethality in tumor cells producing 2HG: qHTS for the HT-1080-IDH1KD cell line; HT-1080 IDH1 knockdown viability, ATP luminescence, 48 h; Potency, µM (doses to about 46.1 µM), for inactives: at the top dose activity, negative = toxicity, usual class: cytotoxic; hit rate 2% among 360,000; AID 686971, 2013;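 further: 0% = DMSO wells and -100% = cell-free medium wells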
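Knockdown cells (IDH1KD HT-1080) received compounds 2 h after plating at 750 cells/well and were kept 48 h at 37 °C in 5% FBS RPMI. A CellTiter-Glo luminescence read gave % activity for curve fitting.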
KB-V1 MDR tox: qHTS assay for MDR1-selective chemotherapeutics: Primary screen using the drug-selected MDR subline cells KB-V1; KB-V1 MDR cells viability, CellTiter-Glo, 72 h; Potency, µM (series often up to 46.1 µM), actives largely listed as cytotoxic; hit rate 3.4% among 400,000; AID 1347076, 2019; further: nearly all actives have a fitted effect of over 60% in size
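In this primary screen, KB-V1 cells overexpressing P-gp are incubated with library compounds (lowest to highest concentration) for 72 h at 37 degrees C before a luminescent ATP viability read.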
DT40 TDP1 CPT: qHTS for Inhibitors of human tyrosyl-DNA phosphodiesterase 1 (TDP1): qHTS in cells in presence of CPT | chicken DT40 Tdp1-/-;hTDP1 cells + 20 nM CPT, ATP luminescence, 48 h | Potency, µM (series often up to 46.2 µM), for inactives: at the highest dose activity change, negative = growth inhibition, hits mostly inhibitors | hit rate 12% among 420,000 | AID 686979, 2013; further: nearly all actives have a fitted effect of over 55% in size
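Chicken DT40 Tdp1-/- cells stably complemented with human TDP1 were seeded at 400 cells/well in medium containing 20 nM camptothecin, exposed to pin-transferred compounds, and grown at 37 °C for at least 48 hr. Viability was read as ATP luminescence.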
Starred values were filed as active, the others as inactive; i = inactive; ? = inconclusive; . = no result given; ! = not active in a repeat; [ ] = dose if it differs, or a comment. The call rests on the fitted dose curve; in most records, active means well fitted curve in the direction sought with a large enough effect; inconclusive means small, poorly fitted or top-dose-only effect, or another doubt; inactive means no such curve, though single readings can be large; an effect the other way counts as inactive or inconclusive. Unless noted, on the % scale 0 is the no-effect control and ±100 the full control effect; potency means the concentration at half of the fitted maximal effect.

SMILES | HT1080NT lethal | DT40 TDP1 no CPT | KB-3-1 cytotox | HT1080 IDH1KD tx | KB-V1 MDR tox | DT40 TDP1 CPT
Cc1ccc(NC(=O)c2oc3ccccc3c2C)nc1 | 3% | -18% | i | -3% | i | ?
Cc1nnc(NC(=O)c2nc(SC(C)C)ncc2Cl)s1 | . | -8% | i | . | i | -19%
CCN(CC)C(=O)C1CCC(CNS(=O)(=O)c2cccc3cccnc23)CC1 (stereo not given) | 0% | -25% | i | -3% | i | -1%
Cc1ccc(/C=N/NC(=O)NC23CC4CC(CC(C4)C2)C3)o1 | ? | -29% | i | ? | ? | -3%
O=C(Cc1ccc(NC(=O)C2CCCN(C(=O)C3CCCCC3)C2)cc1)Nc1cccc(C(=O)N2CCCC2)c1 (stereo not given) | 7% | ? | i | 3% | i | 29µM*
CC1=C(CC(=O)O)c2cc(F)ccc2/C1=C\c1ccc(S(C)=O)cc1 (stereo not given) | 10% | ? | i | -2% | i | 12µM*!
NC(Cc1ccc(C(F)(F)F)cc1)c1csc(NC(=O)Nc2ccccc2Cc2ccccc2)n1 (stereo not given) | 8.2µM* | 23µM* | ? | 23µM* | ? | ?
Cc1cn(CC(=O)NCCCc2ccccc2)c(=O)[nH]c1=O | 2% | -15% | i | 1% | i | -5%
O=C(CC1(O)C(=O)N(Cc2ccccc2Cl)c2ccccc21)c1ccco1 (stereo not given) | 1% | 3.7µM* | ? | 3% | ? | 3.3µM*
CC1CCc2cccc3c2N1c1cc(C#N)c(C#N)cc1O3 (stereo not given) | 10%[9.24 µM] | ? | 7.3µM* | -1% | ? | -22%
COc1cc(C(C)=O)ccc1OCC(=O)Nc1ccccc1N1CCCCC1 | ? | 8.2µM* | ? | ? | ? | 9.2µM*
COc1ccc(OC)c(C2c3[nH]c4ccccc4c3C[C@H]3C(=O)N(C4CC4)CC(=O)N23)c1 (stereo not given in full) | -2% | -22% | i | -2% | i | -2%
Cc1cccc(Nc2nc(-c3sc(C)nc3C)cs2)c1 | 26µM* | 16µM* | ? | ? | ? | ?
Cc1ccc(S(=O)(=O)N2[C@@H](c3ccc(Br)cc3)C(C(=O)O)=C[C@H]2C(C)(C)C)cc1 | -16% | ? | i | -11% | i | -16%
CN(C(=O)COC(=O)CNC(=O)c1ccc2ccccc2c1)c1c(N)n(Cc2ccccc2)c(=O)[nH]c1=O | -1% | -4% | i | 1% | i | 18%
COc1ccc(NS(=O)(=O)c2cccc(C(=O)NNC(=O)c3ccccc3OC)c2)cc1 | -5% | ? | i | -16% | i | -23%
CC(NC(=O)c1ccc(F)cc1)C(=O)NC1=NCCS1 (stereo not given) | 9% | -8% | i | -6% | i | -14%
COc1cccc(NC(=O)CN(Cc2ccccc2)S(=O)(=O)c2ccc3nc(C)sc3c2)c1 | . | 26µM* | i | . | i | ?
Cc1c(C(=O)N(C)C)sc2c1c(=O)n(-c1ccc(Cl)cc1)c(=O)n2CC(=O)C(C)(C)C | . | ? | . | . | . | -19%
CS(=O)(=O)N1CCN=C1SCc1cccc(F)c1 | 7% | -20% | i | 0% | ? | 17%
Cc1ccc(Cl)cc1NC1=NC(=S)N(C(C)C)C12CCCCC2 | -4% | 18µM* | i | -3% | ? | ?
C#CCOCCOCCOCCNc1nc(N2CCN(C(=O)Cn3cc(CC(C)O)nn3)CC2)nc(N2CCN(C(=O)[C@H](C)n3cc(CCC(=O)O)nn3)CC2)n1 (stereo not given in full) | 14% | 22% | i | 12% | i | 5%
O=C1OCC2=C1C(c1ccc(F)cc1)c1cc3c(cc1N2)OCO3 (stereo not given) | 0.18µM* | 0.033µM* | 0.037µM* | 0.12µM* | 0.15µM* | 0.16µM*
COc1ccc(NC(=O)CCC(=O)N2CCC(c3ccccc3)=N2)cc1S(=O)(=O)N1CCCCC1 | 3% | ? | i | -9% | ? | ?
CCOc1ccccc1CNC(=O)c1ccc(CS(=O)Cc2cccc(Cl)c2)o1 (stereo not given) | . | 21µM* | . | . | . | ?
SMILES | HT1080NT lethal | DT40 TDP1 no CPT | KB-3-1 cytotox | HT1080 IDH1KD tx | KB-V1 MDR tox | DT40 TDP1 CPT
COc1cccc(NC(=O)/C(C#N)=C\c2cn(Cc3ccc(C)cc3)c3ccccc23)c1 | . | 5.8µM* | ? | . | ? | 10µM*
COc1cccc(N2C(=O)CSC23C(=O)N(Cc2ccccc2F)c2ccccc23)c1 (stereo not given) | . | . | i | . | ? | .
CC(=O)N(C)c1ccc(C=C2C=Cc3ccccc32)cc1 | -7% | 9.2µM* | i | ? | ? | 9.2µM*
CCCc1cc(=O)[nH]c(SCC(=O)Nc2c(C)n(C)n(-c3ccccc3)c2=O)n1 | 0% | 11% | i | 0% | i | -2%
CC(C)(C)CC(=O)N1CCN(c2ccc(S(=O)(=O)N3CCOCC3)cc2[N+](=O)[O-])CC1 | -7% | ? | i | 0% | i | ?
O=C(Nc1ccnc(-c2ccncc2)n1)C1CC1 | 1% | -20% | ? | -3% | i | 3%
CCOC(=O)[C@@H]1[C@H]2COc3ccc(Br)cc3[C@@H]2N2C(=O)N(c3ccc(Br)cc3)C(=O)[C@]12C | -13% | ? | i | -14% | i | -14%
O=C(CSc1ccsc1[N+](=O)[O-])NCc1ccccc1 | 4% | -25% | 5.8µM* | -7% | ? | -5%
O=C(NN1CCCCC1)c1cccc(COc2ccc(Cl)cc2)c1 | 6% | ? | i | 8% | 15µM* | ?
NS(=O)(=O)c1ccc(N/N=C2/CCCCC2C2CCCCC2)c([N+](=O)[O-])c1 (stereo not given) | 18µM* | 10µM* | ? | ? | i | 21µM*
O=C(NCCc1ccccc1)C(=O)NCC1CCCN1S(=O)(=O)c1cccs1 (stereo not given) | -6% | ? | ? | 0% | ? | 23µM*
CN1/C(=C/C(=O)CSc2ccccc2C(=O)O)C(C)(C)c2ccccc21 | 2% | 9.2µM* | i | -8% | ? | ?
